High-throughput results deposited in PubChem BioAssay by National Center for Advancing Translational Sciences (NCATS).
Only some compounds are listed: those with a hit (about 3% of all), similar ones and a draw of the others.
VDR inhibitor = inhibitors of human vitamin D receptor; P11473; AID 504847; VDR-SRC2-3 peptide fluorescence polarization, 2 h; hit rate 0.93% among 400,000; Potency, µM, actives largely listed as inhibitors
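Reagent solutions, kept cold and dark, are dispensed first; compounds are then pinned in at 23 nl, plates briefly spun, and incubated 2 h at ambient temperature. Inhibition of VDR–SRC2-3 peptide binding is read by fluorescence polarization.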
PLK1 PBD inh = blocks phosphopeptide binding to human PLK1 polo-box domain. P53350. Plk1 PBD binding of FITC phosphopeptide, fluorescence polarization. Potency, µM, most hits filed as inhibitors. hit rate 2.8% among 360,000; note: series mostly up to about 57 µM; nearly all actives have a fitted effect of over 65% in size
ALOX12 inh = ALOX12 (human) lipoxygenase inhibition; P18054; purified 12hLO, xylenol orange hydroperoxide absorbance; Potency, µM (series often up to 108 µM), actives largely listed as inhibitors; hit rate 1.1% among 580,000; AID 1671190
Target sequence (P18054 whole entry, looked up): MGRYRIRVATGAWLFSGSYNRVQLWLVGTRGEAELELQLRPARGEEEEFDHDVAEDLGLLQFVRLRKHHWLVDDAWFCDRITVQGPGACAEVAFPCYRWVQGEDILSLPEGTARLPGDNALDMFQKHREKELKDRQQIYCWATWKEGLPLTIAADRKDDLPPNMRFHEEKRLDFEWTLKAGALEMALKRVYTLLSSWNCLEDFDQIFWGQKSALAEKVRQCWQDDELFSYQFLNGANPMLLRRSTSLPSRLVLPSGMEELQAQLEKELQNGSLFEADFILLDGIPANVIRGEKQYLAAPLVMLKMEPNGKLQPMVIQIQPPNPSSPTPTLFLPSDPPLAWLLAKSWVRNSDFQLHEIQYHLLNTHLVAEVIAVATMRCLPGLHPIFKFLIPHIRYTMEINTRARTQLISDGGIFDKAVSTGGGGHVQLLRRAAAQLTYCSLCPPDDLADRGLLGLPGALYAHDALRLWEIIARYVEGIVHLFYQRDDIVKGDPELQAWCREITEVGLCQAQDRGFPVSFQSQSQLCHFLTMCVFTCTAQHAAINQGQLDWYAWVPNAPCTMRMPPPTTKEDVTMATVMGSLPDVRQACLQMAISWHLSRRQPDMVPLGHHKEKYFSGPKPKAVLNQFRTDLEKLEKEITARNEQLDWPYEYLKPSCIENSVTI
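Hydroperoxide product was detected by ferrous iron/xylenol orange as the 573 to 405 nm absorbance ratio. Arachidonic acid at 40 uM (final) was turned over for 30 min at room temperature by 150 nM human 12hLO, pH 7.0 Hepes buffer, after 15 min compound preincubation.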
KAT2A inh = inhibitors of human GCN5L2 histone acetyltransferase. GCN5L2 HAT assay, ThioGlo1 CoA-SH fluorescence. Potency, µM (top dose mostly 58.9 µM), hits mostly inhibitors. hit rate 0.21% among 390,000. AID 504327
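qHTS, 1536-well. 20nM enzyme, pH 7.5 HEPES/EDTA/Tween-20 buffer; 15 min compound preinc., RT. Start: 75uM H3(1-25), 70uM AcCoA, 50uM ThioGlo1. Read Ex340/Em540 at t=0 (autofluorescence flag) and t=20 min.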
A number is an active result; n = inactive; u = inconclusive; x = no result shown; ! = not active in a repeat; [ ] = dose if it differs, or a comment. Calls come from the whole dose curve; as a rule, active = well fitted curve in the direction sought with a large enough effect; inconclusive = small, poorly fitted or top-dose-only effect, or another doubt; inactive = no such curve, though single readings can be large; an effect the other way counts as inactive or inconclusive.

SMILES | VDR inhibitor | PLK1 PBD inh | ALOX12 inh | KAT2A inh
CC1=C/C(=N\NC(=O)c2ccc(N)cc2)CC1 | x | x | n | x
O=C(Cc1ccccc1)NNC(=O)c1ccc(NC(=O)c2ccccc2)cc1 | n | n | n | n
O=C(Nc1ccc(Cl)cc1)[C@@H]1[C@@H]2C(=O)N(c3ccc(Cl)cc3Cl)C(=O)[C@@H]2[C@H]2C=CC=NN21 | x | x | x | n
CC(=O)Nc1ccc(S(=O)(=O)Oc2cccc(/C=C3\SC(N)=NC3=O)c2)cc1 | 35µM | 4.2µM | u | n
O=C(c1cccc(S(=O)(=O)Nc2cc(C(F)(F)F)ccc2Cl)c1)N1CCC1 | x | x | n | x
CC(C)c1ccc(CCNC(=O)CSC(=S)N2CCCC2)cc1 | n | 26.7µM | n | n
COc1cc(-c2nnc3sc(C4CCCCC4)nn23)cc(OC)c1OC | n | n | x | n
CS(=O)(=O)c1ccc(Cl)c(NC(=O)Cc2ccccc2F)c1 | 79.4µM | 26.7µM | n | n
COc1ccccc1NS(=O)(=O)c1cc(NC(=O)c2cnccn2)ccc1N1CCOCC1 | n | n | n | n
CCOC(=O)c1c(NC(=O)COc2ccc(Cl)cc2C)sc2c1CCCCC2 | u | x | u | n
CC(=O)c1cc(Cl)cc(Cl)c1OCC(=O)N1CCN(C(=O)c2ccco2)CC1 | x | x | n | x
N#C/C(=C\c1ccc([N+](=O)[O-])o1)C(=O)NC1CCCCC1 | x | x | 16µM | x
O=C1SC(Cc2ccccc2)C(=O)N1c1ccccc1 (stereo not given) | n | n | u | n
Clc1ccc(-c2csc(NC3CC3)n2)cc1 | x | x | 8.91µM | x
COc1ccc2nc(C)c(C(=O)NC3CCCCCC3)cc2c1 | x | x | n | x
CCOC(=O)c1sc(Nc2ccccc2)nc1C | n | n | u | n
C/C=C(\C)CN1CCN(c2ccccc2)CC1 | n | n | n | 31.6µM
CN(C)S(=O)(=O)n1cc(/C=C(\NC(=O)c2ccccc2F)C(=O)N2CCOCC2)c2ccccc21 | u | 18.9µM | n | n
CCc1oc2ccccc2c1C(=O)c1cc(I)c(O)c(I)c1 | 32µM | x | 13µM | 8.9µM
COc1cc(OC)c2c(C)c(CC(=O)Nc3ccc(Cn4cncn4)cc3)c(=O)oc2c1 | x | x | n | x
CN1CCc2cccc3c2[C@@H]1Cc1ccc(O)c(O)c1-3 | 32µM! | u | x | n
COc1ccc(NC(=O)c2nc(S(=O)(=O)Cc3ccc(C)cc3)ncc2Cl)cc1 | u | x | n | n
Cc1ccc(-c2nc(-c3nc(-c4cccs4)cs3)sc2C)cc1 | x | x | n | x
Clc1cccc(-n2nnnc2NCc2ccccc2Oc2ccccn2)c1Cl | x | x | 12µM | x
COc1ccc(NC(=O)CCS(=O)(=O)c2ccc3c(c2)NC(=O)C(C)S3)cc1OC (stereo not given) | u | 6.7µM | n | n
SMILES | VDR inhibitor | PLK1 PBD inh | ALOX12 inh | KAT2A inh
CCOC(=O)Cc1csc(N/N=C/c2ccccc2)n1 | n | n | n | n
CC(C)(CNC(=O)c1cc(-c2ccc(Cl)cc2)on1)N1CCOCC1 | x | x | n | x
COc1cccc(CNC(=O)c2cc3cc(C)ccc3[nH]2)c1 | x | x | n | x
CC(O)/C=C/c1cccc[n+]1C (stereo not given) | n | n | 18µM | n
COC(=O)c1ccc(-n2c(C)cc(C(=O)CSc3ccc(NC(C)=O)cc3)c2C)cc1 | n | 13.4µM | n | n
CCN1CCN(CC(O)COCCOc2ccc(Br)cc2)CC1 (stereo not given) | n | n | n | n
CN1CCCCCCN(C(=O)c2cccn2C)[C@H]2CCC[C@H]2C1=O | x | x | n | x
Cc1ccc(-c2cc(C(=O)Nc3ccccn3)c3ccccc3n2)o1 | n | u | 6.3µM | n
Cc1occc1C(=O)Nc1ccc(S(N)(=O)=O)cc1 | u | 21µM | n | n
CCn1c(=O)c([N+](=O)[O-])c(Cl)c2ccccc21 | u | 2.4µM | x | n
Fc1ccc(OC2CN(Cc3cccc4ccccc34)C2)c(F)c1 | x | x | n[6.33 µM] | x
COc1ccc(C(C)NC(=O)CCOc2ccc(Cl)cc2)cc1F (stereo not given) | x | x | n | x
O=C(CN(Cc1ccccc1)S(=O)(=O)c1ccc(F)cc1)NCCC1=CCCCC1 | n | n | n | 0.794µM
S=C(NCCc1ccc(Cl)cc1)Nc1ccc(Cl)cc1Cl | u | n | 32µM | n
COc1ccc(CNC(=O)CSC(=S)N2CCCC2)cc1 | n | n | n | n
CC(Cl)C(=O)Nc1ccccc1C(N)=O (stereo not given) | x | x | n | x
COc1ccc(/C=C/C(=O)CC(O)(c2ccccc2)C(F)(F)F)cc1 (stereo not given) | 35µM | n | n | n
CCOC(=O)c1c(N2C(=O)Nc3cc(Cl)c(Cl)cc3N2O)sc2c1CCCCC2 | u | 13.4µM | x | u
C=C[C@]1(C)C=C2CCC3[C@](C)(CCC[C@@]3(C)C(=O)O)C2CC1 (stereo not given in full) | n | 24µM | x | n
O=C(Nc1ccc(Oc2ccccc2)cc1)O[C@@H]1CO[C@H]2[C@@H]1OC[C@@H]2NC(=O)c1ccccn1 | x | x | n | x
CN(C)Cc1nc2ccccc2c(=O)n1Cc1nc(-c2cc3ccccc3o2)cs1 | u | 19µM | n | n
C=CCNC(=S)Nc1ccc(Cl)cc1 | n | 13µM | n | n
N#Cc1c(N)nc2c(c1-c1ccc(Cl)cc1Cl)CCCC2 | x | x | n | x
CCOC(=O)c1ccc(NC(=S)NCCNC(C)=O)cc1 | x | x | n | x
COc1ccc2c(c1)-c1c(sn(-c3ccccc3)c1=S)C(C)(C)N2 | n | n | n | n
SMILES | VDR inhibitor | PLK1 PBD inh | ALOX12 inh | KAT2A inh
O=C(Nc1nc(-c2ccco2)c(-c2ccco2)s1)c1ccc(F)cc1F | u | n | u | u
COc1cc(C(=O)NCCNC(=O)c2ccco2)cc(OC)c1OC | u | 27µM | u | x
N#Cc1c(/N=C/N2CCOCC2)sc2c1CCCCC2 | n | 21.2µM | n | n
COc1ccc2[nH]cc(CCNc3ccnc(-c4cccc(NS(C)(=O)=O)c4)n3)c2c1 | n | x | 40µM | n
O=C(O)c1cccc(NCc2ccc(Cl)cc2)c1 | x | x | n | x
O=c1c2ccccc2sn1-c1ccc(S(=O)(=O)N2CCCC2)cc1 | u | 1.06µM | n | 0.501µM
CCO[C@H]1CN(c2cc(C)nc(-c3ccccc3O)n2)C[C@@H]1O | x | x | n | x
CCn1c(-c2cc(Cl)ccc2OC)n[nH]c1=S | n | n | u | n
COc1ccc(OC)c(C(=O)NC(CC(N)=O)c2ccc(N3CCN(c4ccc(F)cc4)CC3)c([N+](=O)[O-])c2)c1 (stereo not given) | u | 30µM | u | n
CCCCOc1ccc2c(C)c(CC(C)C)c(=O)oc2c1 | x | x | n | x
Cc1ccccc1-c1nc(C#N)c(NCCCN2CCOCC2)o1 | x | x | n | x
CN(Cc1ccccc1)C(=O)c1cc(-c2cccc(Cl)c2)n[nH]1 | x | x | n | x
Cc1cc(C)c2ccc(=S)[nH]c2n1 | n | 15µM | u | n
CCOc1ccccc1OCCC(=O)Nc1cccc2cccnc12 | x | x | n | x
COCCNC(=O)C1CC2Cn3c(nc4cc(Cl)c(Cl)cc43)C2N1C (stereo not given) | n | n | n | n
COc1nc(-c2ccccc2)c2cc(C)ccc2n1 | u | 21µM | n | n
Cc1ccccc1CN1C2=NCCCN2c2ccccc21 | n | n | n | n
CCOc1cc(-c2ccc(C)cc2)nc2ccc(C(=O)NCC(C)O)cc12 (stereo not given) | x | x | n | x
C=CCn1c(SCC(=O)NCCCC)nc2scc(-c3ccco3)c2c1=O | u | u | u | n
COc1cccc(-c2nc(SCC(=O)Nc3nc(-c4ccccc4)c(C)s3)[nH]c(=O)c2C#N)c1 | n | 21µM | 14µM | u
COc1cccc(-n2c(C)cc(/C=C3/C(=N)N4C(=NC3=O)SN=C4S(C)(=O)=O)c2C)c1 | n | 19µM | u | u
CC(=O)c1cccc(NC(=O)c2cc(-c3ccco3)nc3ccccc23)c1 | n | n | 28µM | n
O=[N+]([O-])c1ccc(NC(=S)N/C(=N/CS(=O)(=O)c2ccccc2)c2ccccc2)cc1 | n | 19µM | u | n
